High-throughput results from PubChem.
NTR1 ag: NTR1 (human) agonism; P30989; NTR1-U2OS beta-arrestin-GFP spot imaging, agonist mode; activation, % at 20 µM; 330,000 compounds, 0.17% hits; AID 493036;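 active = activation at or above 40% of the spot to cytoplasm intensity ratio, with at least 20 cells analyzed; inconclusive = wells under 20 cells, flagged as cytotoxic or low count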
Target sequence (P30989 whole entry, looked up): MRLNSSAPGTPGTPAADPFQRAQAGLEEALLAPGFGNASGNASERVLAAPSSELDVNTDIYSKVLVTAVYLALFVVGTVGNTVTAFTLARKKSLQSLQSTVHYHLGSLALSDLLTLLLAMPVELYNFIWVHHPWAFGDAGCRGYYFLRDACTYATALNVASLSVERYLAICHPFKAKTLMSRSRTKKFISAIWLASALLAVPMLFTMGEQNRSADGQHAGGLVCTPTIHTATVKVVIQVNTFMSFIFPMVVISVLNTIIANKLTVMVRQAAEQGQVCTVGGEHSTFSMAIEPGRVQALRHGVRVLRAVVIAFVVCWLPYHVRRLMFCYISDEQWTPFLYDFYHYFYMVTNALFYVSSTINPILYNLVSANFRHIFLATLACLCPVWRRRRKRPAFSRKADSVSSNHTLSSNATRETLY
AI-2 QS mod: modulates the Vibrio harveyi AI-2 quorum sensing system | Vibrio harveyi JMH597 AI-2 luminescence/OD600 ratio, 9 h; stronger effect = lower value; strain lacks LuxN and CqsS sensors; 0 = neutral-control median | activity change, % at 7.5 µM | 300,000 compounds, 0.4% hits | AID 2094; in the data active = activity change below about -75%, passing the limit was not always enough; inconclusive = no clear call, values can overlap the other calls;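 note: luminescence divided by OD600 gain over 9 h not by final OD600 alone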
H9c2 protect: myocardial damage modulation in H9c2 cells. protection from H2O2 cell death, % at 20 µM. AID 588492. H9c2 cardiomyocytes, H2O2 injury protection, ATPLite, 2 h. 360,000 compounds, 0.63% hits;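 active = compounds giving at least 50% protection of heart cells from peroxide-induced death in the single-dose screen, raw or plate-pattern-corrected value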
Mot1-301 SUMO: inhibitors of SUMOylation pathway: yeast Mot1-301 growth rescue; growth rescue, % at 18.8 µM; S. cerevisiae Mot1-301 growth rescue, ATP luminescence, 38.5C; percent above DMSO median, 100 means doubled; 320,000 compounds, 1% hits;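 active = every valid replicate shows activation above 250% relative to neutral control wells; inactive = the rest, any valid replicate at or below 250%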
AHR activator: activators of human aryl hydrocarbon receptor; P35869; 320,000 compounds, 2.5% hits; activation, % at 5 µM; AID 2796; AHR-responsive luciferase reporter cells, luminescence; in the data active = activation above about 47%
NR3A LBD binder: NR3A (human) ligand-binding domain modulation; Tm shift relative to glycine control, % at 25 µM; NR3A LBD differential scanning fluorimetry, Tm shift; 0% = protein alone, 100% = glycine-bound protein; 340,000 compounds, 2.5% hits;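 active = melting temperature shift of at least 10% of the positive control shift, at one fixed dose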
JMH597 growth rt: retest Vibrio harveyi JMH597 growth inhibition | shares compounds with AI-2 QS mod | OD600 absorbance, 9 h; lacks LuxN and CqsS sensors | growth inhibition, % at 7.5 µM | 750 compounds, 1% hits | AID 2726;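 active = every replicate shows growth inhibition above 50%; inconclusive = at least half, but not all, replicates pass that cutoff; inactive = fewer than half of replicates pass it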
BB721 const-QS lum: retest counter-screen: lowers luminescence of constitutive-QS Vibrio harveyi BB721; 9 h; shares compounds with AI-2 QS mod; inhibition, % at 7.5 µM; AID 2727; 750 compounds, 95% hits;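 active = inhibition above about 80% in every replicate, not just on average, limit read from the data; inconclusive = at least half of replicates past the limit, but not all; inactive = fewer than half of replicates past the limit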
BB721 growth: retest: inhibitors of Vibrio harveyi BB721 growth; shares compounds with AI-2 QS mod; 750 compounds, 3% hits; growth inhibition, % at 7.5 µM; AID 2728; OD600 absorbance, 9 h;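 active = every replicate shows growth inhibition above 50%; inconclusive = at least half but not all replicates above 50% inhibition; inactive = under half of replicates above 50% inhibition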
JMH597 AI-2 mod: Vibrio harveyi AI-2 signaling luminescence modulation – JMH597 strain, confirmation; 750 compounds, 97% hits; shares compounds with AI-2 QS mod; Vibrio harveyi JMH597 AI-2 quorum sensing luminescence, 9 h; luxN and CqsS knockout, AI-2 only; inhibition, % at 7.5 µM;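 active = every replicate shows more than 75% inhibition of signal versus neutral control wells; inconclusive = half to three quarters of replicates exceed 75% inhibition; inactive = fewer than half of replicates exceed 75% inhibition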
Numbers stand for hits; - = inactive; ? = inconclusive; . = no result given. An excerpt weighted towards active compounds, which were near 6.2% of everything screened.

SMILES | NTR1 ag | AI-2 QS mod | H9c2 protect | Mot1-301 SUMO | AHR activator | NR3A LBD binder | JMH597 growth rt | BB721 const-QS lum | BB721 growth | JMH597 AI-2 mod
O=C(CN1C(=O)c2ccccc2C1=O)C(O)CN1C(=O)c2ccccc2C1=O (centres undefined) | . | . | - | . | . | . | . | . | . | .
O=C(CSc1ccccc1)Nc1ccc(S(=O)(=O)NCC2CCCO2)cc1 (centres undefined) | - | -97 | - | - | - | - | - | 100 | - | 100
CC1(C)C(=O)Nc2ccccc2N1C(=O)COC(=O)CCSc1ccccc1 | - | -85 | - | . | - | - | - | 92 | - | 95
CSc1nnc(-c2ccccc2)o1 | - | ? | - | - | - | - | - | - | - | -
COc1ccc(CCN(C)C(=O)C(CCSC)NC(=O)c2ccco2)cc1OC (centres undefined) | - | . | - | - | - | - | . | . | . | .
COC(=O)/C=C/C(=O)Nc1ccc(O)c(Cl)c1 | - | -93 | - | - | - | - | - | 96 | - | 95
O=C(NC1CCC(O)CC1)c1ccc(-c2ccc(Cl)cc2)o1 (centres undefined) | - | - | - | - | - | - | . | . | . | .
O=C(CN1C(=O)c2ccccc2C1=O)Nc1ccc(S(=O)(=O)N2CCOCC2)cc1 | - | -97 | - | - | - | - | - | 99 | - | 100
O=C(COn1nnc2ccc(Cl)cc21)NCc1ccccc1 | - | -89 | - | - | - | - | - | 96 | - | 97
CC(C)(C)n1nc2c(c1NC(=O)c1cccc(Cl)c1)CS(=O)(=O)C2 | - | - | - | - | - | - | . | . | . | .
Cn1nc(C(F)(F)F)c2cc(NC(=O)OCc3ccc(F)cc3)sc21 | - | -93 | - | . | - | - | - | 99 | - | 98
CCCCc1nnc(NC(=O)Cn2cnc3ccccc3c2=O)s1 | - | -95 | - | . | - | - | - | 99 | - | 99
Clc1ncccc1-c1nc2ccccc2s1 | - | - | - | - | - | - | . | . | . | .
Cc1nc2ccccc2cc1OCc1ccccc1 | - | -81 | - | - | - | - | - | 93 | ? | 96
Cc1cccc(CSc2nnc(-c3ccco3)o2)c1 | - | -91 | - | - | - | - | - | 97 | - | 98
O=C1C=C(c2ccc(CO)cc2)C[C@@H](c2ccc3c(c2)OCO3)C1 | - | . | - | - | - | - | . | . | . | .
O=C1NCCCC1C(=O)N/N=C/c1cccc(Cl)c1 (centres undefined) | - | -79 | - | - | - | - | - | 89 | - | 93
COc1ccc(S(=O)(=O)N2CCN(C(=O)CCSc3ccccc3)CC2)cc1 | - | . | - | - | - | - | . | . | . | .
COc1ccccc1CNC(=O)c1cc(S(=O)(=O)N2CCCCC2)c[nH]1 | - | - | - | - | - | - | . | . | . | .
O=S(=O)(c1cccs1)N1CCN(CC(O)COc2cccc(Br)c2)CC1 (centres undefined) | - | -82 | - | - | - | - | - | 88 | - | 93
O=C(COC(=O)c1ccccc1NCCO)NNC(=O)c1cccs1 | - | - | - | - | - | - | . | . | . | .
CC(CNC(=O)c1cc(COc2c(F)cccc2F)on1)Oc1cccnc1 (centres undefined) | - | -91 | - | - | - | - | - | 94 | - | 96
Clc1ccc(OCCn2cnc(Cl)c2Cl)cc1 | - | -84 | - | - | - | - | - | 88 | - | 92
c1ccc(OCc2nnc(-c3ccccc3)o2)cc1 | - | -88 | - | . | - | - | - | 97 | - | 97
N/C(=N\OC(=O)COc1ccc(Br)cc1)c1cccnc1 | - | - | - | - | - | - | . | . | . | .
SMILES | NTR1 ag | AI-2 QS mod | H9c2 protect | Mot1-301 SUMO | AHR activator | NR3A LBD binder | JMH597 growth rt | BB721 const-QS lum | BB721 growth | JMH597 AI-2 mod
Cc1cc(C)cc(OCC(=O)O/N=C(\N)c2cccnc2)c1 | . | -96 | - | . | . | - | - | 98 | - | 98
COc1ccc(C(=O)N(C)CC2CCN(CCc3cccc(C(F)(F)F)c3)CC2)cc1C | - | - | - | - | - | - | . | . | . | .
Cc1ccc(CNC(=O)C(N=C2NS(=O)(=O)c3ccccc32)C(C)C)cc1 (centres undefined) | - | . | - | - | - | - | . | . | . | .
O=C(Nc1cnn(Cc2ccc(Cl)cc2)c1)c1cnccn1 | - | -96 | - | - | - | - | - | 99 | - | 99
CCCCNc1nccnc1-c1cccc(C=O)c1 | . | . | - | . | . | . | . | . | . | .
c1ccc(Oc2cc(-c3ccccc3)ncn2)cc1 | - | -93 | - | - | - | - | - | 98 | - | 98
COc1ccc(-c2cc(C(=O)OCC(=O)N(C)C)c3ccccc3n2)cc1 | - | - | - | - | - | - | . | . | . | .
Cc1ccc(CCC(=O)Nc2ccccc2F)s1 | - | -89 | - | - | - | - | - | 94 | - | 96
CCC(C)(CC(=O)Nc1nccs1)c1ccccc1 (centres undefined) | - | - | - | - | - | - | . | . | . | .
CC(O)(c1ccccc1)c1nc(-c2cc3ccccc3o2)cs1 (centres undefined) | . | . | - | . | . | . | . | . | . | .
COc1ccc(NC(=S)N/N=C/c2ccc(F)cc2)cc1OC | - | - | - | - | - | - | . | . | . | .
NS(=O)(=O)c1ccc(NC(=O)CN2C(=O)c3ccccc3C2=O)cc1 | - | -84 | - | - | - | - | - | 93 | - | 96
COC(=O)[C@H](CC(C)C)NC(=O)CC[C@H]1O[C@@H](n2ccc(=O)[nH]c2=O)[C@H](O)[C@@H]1O | . | . | - | . | . | . | . | . | . | .
CCCCCc1nnc(NC(=O)Cn2cnc3ccccc3c2=O)s1 | - | -94 | - | - | - | - | - | 98 | - | 99
Cc1ccc(CNc2oc(-c3ccco3)nc2C#N)cc1 | - | -86 | - | - | - | - | - | 95 | - | 98
O=S(=O)(c1ccc(Br)s1)n1cccn1 | - | -91 | - | - | - | - | - | 98 | - | 100
CCOc1ccc2[nH]cc(C(=O)NCc3ccc(F)cc3)c(=O)c2c1 | - | - | - | - | . | - | . | . | . | .
N#Cc1ccc(S(=O)(=O)NCC(=O)OCC(=O)N2CCCC2=O)cc1 | - | - | - | - | - | - | . | . | . | .
O=C(OCC(=O)N1CCN(Cc2ccccc2)CC1)c1cc(Cl)ccc1[N+](=O)[O-] | - | . | - | - | - | - | . | . | . | .
CCc1ccc(NC(=O)CCc2ccc(CC)o2)cc1 | - | ? | - | - | - | - | - | - | - | 88
O=C(/C=C/c1ccco1)NCc1ccc(F)cc1 | - | -85 | - | - | - | - | - | 94 | - | 96
